Bioassay records (PubChem BioAssay)
This is a sample that favours compounds with a hit; in the whole collection about 12% have one here.
L3MBTL1 inh = inhibitors of human L3MBTL1; Q9Y468; AlphaScreen L3MBTL1–H3K9me1 peptide binding; Potency, µM (doses to about 57.1 µM), for the others: top-dose activity, negative = inhibition, actives largely listed as inhibitors; 230,000 tested, 0.66% active; AID 485360; further: on the % scale 0 is the no-effect control and ±100 the full control effect; nearly all actives have a fitted effect of over 60% in size
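L3MBTL1 (50 nM) pre-complexed 30 min with biotinylated H3(1-15)K9me1 peptide (75 nM), then compounds added for 30 min at room temperature; AlphaScreen streptavidin donor/nickel chelate acceptor beads (10 ug/mL final) read after 30 min dark incubation.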
HP1b chromo inh = inhibitors of HP1-beta chromodomain binding to methylated histone tails; AlphaScreen HP1-beta / biotin-H3K9me3 peptide binding; Potency, µM (titrated, usually from 114 µM), for the others: at the top dose activity change, negative = inhibition, actives largely listed as inhibitors; 390,000 tested, 0.56% active; AID 540317; further: nearly all actives have a fitted effect of over 70% in size
Target sequence (P83916 whole entry, looked up): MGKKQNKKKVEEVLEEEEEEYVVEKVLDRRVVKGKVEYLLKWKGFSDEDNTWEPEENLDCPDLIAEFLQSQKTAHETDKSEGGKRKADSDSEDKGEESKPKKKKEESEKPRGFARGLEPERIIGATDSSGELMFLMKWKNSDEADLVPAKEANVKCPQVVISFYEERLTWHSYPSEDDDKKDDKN
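AlphaScreen: HP1-beta (50 nM) preformed 30 min with biotin-H3(1-18)K9me3 peptide (50 nM) in PBS pH 7.4, 0.01% Tween-20. Compound added for 30 min at RT, then streptavidin donor/nickel chelate acceptor beads (10 ug/mL) for 30 min.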
BAZ2B block = BAZ2B (human) inhibition. Q9UIF8. AID 504333. AlphaScreen BAZ2B-H3K14Ac peptide displacement. 360,000 tested, 4.4% active. Potency, µM (titrated, usually from 114 µM), for inactives: top-dose activity change, negative = inhibition, usual class: inhibitors; further: on the % scale 0 is the no-effect control and ±100 the full control effect; nearly all actives have a fitted effect of over 60% in size
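Compounds, titrated to a top concentration of 110 uM, were incubated 30 min at room temperature with preformed BAZ2B/acetyl-K14 H3 peptide complex (50 nM each). Proximity signal was measured by AlphaScreen after 20 min with beads.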
G9a block = G9a (human) methyltransferase inhibition; Potency, µM (highest dose often 102 µM), for the others: at the top dose activity, negative = inhibition, usual class: inhibitors; Q96KQ7; G9a H3K9 monomethylation, AlphaScreen, 2 h; 350,000 tested, 8.8% active; AID 504332; further: on the % scale 0 is the no-effect control and ±100 the full control effect; nearly all actives have a fitted effect of over 75% in size
Target sequence (Q96KQ7 913-1193 limits assumed): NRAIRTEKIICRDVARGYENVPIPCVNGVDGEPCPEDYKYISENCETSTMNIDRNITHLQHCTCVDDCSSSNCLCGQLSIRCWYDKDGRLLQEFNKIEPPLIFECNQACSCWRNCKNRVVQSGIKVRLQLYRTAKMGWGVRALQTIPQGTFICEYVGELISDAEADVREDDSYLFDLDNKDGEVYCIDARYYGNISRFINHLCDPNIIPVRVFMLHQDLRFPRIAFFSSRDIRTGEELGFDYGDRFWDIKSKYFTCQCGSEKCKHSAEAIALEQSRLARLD
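Using a bead-based AlphaScreen, monomethylated H3K9 product from 2 h room-temperature reactions (G9a 20 nM, peptide 500 nM, SAM 20 uM) was detected with 0.5 ug/mL rabbit anti-H3K9me1 antibody.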
JMJD2A Tudor inh = inhibitors of human JMJD2A Tudor domain. O75164. AlphaScreen JMJD2A-Tudor / H3K4me3 peptide binding. Potency, µM (doses to about 114 µM), for inactives: top-dose activity change, negative = inhibition, usual class: inhibitors. 390,000 tested, 4.4% active; further: on the % scale 0 is the no-effect control and ±100 the full control effect; nearly all actives have a fitted effect of over 50% in size
Sfp inh = Sfp phosphopantetheinyl transferase inhibition. Biochemical Sfp PPTase activity, qHTS. Potency, µM, for the others: largest response in the series, negative = inhibition, actives largely listed as inhibitors. 310,000 tested, 3.5% active. Q9F4F7. AID 1490;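 further: the enzyme is Sfp with the accession as filed and its product quenches rhodamine fluorescence; 0% = enzyme reaction without inhibitor and -100% = no enzyme wells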
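Compounds were incubated with enzyme (final 15 nM) for 15 min at room temperature before substrate addition started the reaction. Fluorescence at 525 nm excitation, 598 nm emission was recorded immediately and after 30 minutes.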
* marks the source's active call; other numbers are inactive results; ? = inconclusive; . = not tested or not shown; [ ] = dose if it differs, or a comment. The call rests on the fitted dose curve; in most records, active means well fitted curve in the direction sought with a large enough effect; inconclusive means small, poorly fitted or top-dose-only effect, or another doubt; inactive means no such curve, though single readings can be large; an effect the other way counts as inactive or inconclusive. Potency means the concentration at half of the fitted maximal effect.

SMILES	L3MBTL1 inh	HP1b chromo inh	BAZ2B block	G9a block	JMJD2A Tudor inh	Sfp inh
CN(C)/C=C/c1oc2ccc(O)cc2c1[N+](=O)[O-]	-11%	-20%	25µM*	50µM*	-22%[57.1 µM]	8%
Nn1c(Cc2ccc(Br)cc2)n[nH]c1=S	3%	?	?	2.2µM*	7.1µM*	35µM*
COCCNC(=O)CSc1ccccc1C(=O)NC1CCSc2ccccc21 (configuration not stated)	.	-4%	-14%	35µM*	-9%	-3%
Cc1cc(C)c(NC(=O)C2=CCN(S(=O)(=O)c3ccc(F)cc3)CC2)c(C)c1	1%	36%	2%	?	-19%	-3%
CCOC(=O)C1CCCN(C(=O)Cc2c(C(=O)O)[nH]c3ccccc23)C1 (configuration not stated)	10%	20%	2%	18%[2.33 µM]	-19%	17%
COc1cc(NS(=O)(=O)c2ccc(NC(=S)NC(=O)c3sc4cc(F)ccc4c3Cl)cc2)nc(OC)n1	9%	?	-29%	?	?	50µM*
CCN(CC)C(=O)Cn1c(C)c(/C=C/c2cc[n+](C)cc2)c2ccccc21	4%	14%	-34%	?	?	17%
NC(=O)N/N=C/c1ccc(N2CCOCC2)s1	-3%	9%	-36%	3.2µM*	-23%	79µM*
Cc1ccc(Cn2c(=N)n(CC(O)COc3ccccc3)c3ccccc32)cc1 (configuration not stated)	.	6%	-28%	?	-24%	22µM*
CC(=O)OCCCNc1cc(Sc2nc3ccccc3s2)c2nonc2c1[N+](=O)[O-]	-2%	11%	-27%	?	-26%	2.5µM*
COc1ccc(S(=O)(=O)n2nc(-c3ccco3)nc2NCc2ccc(C(C)C)cc2)cc1	.	50%	-34%	-18%[59 µM]	-13%	.
CCn1c(SC(=O)NC2CCCCC2)nnc1-c1cccs1	-1%	22µM*	4%	?	4.5µM*	-7%
Cc1ccccc1Cn1c(SCc2ccc(C(=O)NC(C)c3ccccc3)cc2)nc2ccncc21 (configuration not stated)	.	25%	-10%	?	-18%	.
CCOC(=O)N1CCC(N2C(=O)c3ccccc3C2Nc2ccccc2C)CC1 (configuration not stated)	-3%	31%	-4%	?	-5%	8%
CCc1ccccc1NC(=O)C1CCN(C2=NS(=O)(=O)C(c3ccc(C)c(C)c3)=C2C)CC1	.	1%	?	6%[59 µM]	-11%	.
CSc1ccccc1OCc1cc(C(=O)N2CCc3[nH]cnc3C2c2ccccn2)no1 (configuration not stated)	.	?	56µM*	?	18µM*	12%
Cc1n[nH]c(=S)n1/N=C/c1ccccc1	3%	24%	-7%	10µM*	4µM*	4%
O=c1c(-c2ccc(Cl)cc2)nc2cnc(N3CCOCC3)nc2n1C[C@H]1CCCO1	.	.	.	14%[0.501 µM]	.	23%
Cc1ccc(CSc2nnc([C@@H]3CCCN3)o2)cc1	5%	27%	-37%	.	20%	7%
Cc1c2cccn2cc[n+]1C	-5%	4%	-2%	14µM*	45µM*	-4%
Cc1ccc(C)c(NC(=O)C2CCCN(S(=O)(=O)c3cccc4nsnc34)C2)c1 (configuration not stated)	.	19%	.	-7%[59 µM]	-9%	.
COc1cc2c(cc1OC)C1O[C@](c3ccsc3)(C2)Oc2cc(C)n(Cc3ccccc3)c(=O)c21	.	.	4µM*	13%[2.33 µM]	.	7%
CCOc1ccc(S(=O)(=O)N2CCOCC2)cc1NC(=O)c1ccc(N2CCCC2=O)cc1	-14%	18%	-4%	32µM*	-8%	.
CC(=O)C1=C(O)C(=O)N(CCNCCO)C1c1ccccc1 (configuration not stated)	-1%	43%	8%	-11%[59 µM]	-5%	3%
CCC(=O)OCC(=O)[C@@]1(OC(=O)CC)[C@@H](C)C[C@@H]2[C@H]3CCC4=CC(=O)C=C[C@]4(C)[C@@]3(F)[C@@H](O)C[C@@]21C	.	.	.	2%[59 µM]	.	9%
SMILES	L3MBTL1 inh	HP1b chromo inh	BAZ2B block	G9a block	JMJD2A Tudor inh	Sfp inh
COC(=O)C1=C(C)NC(=O)NC1c1cn(-c2ccccc2)nc1-c1ccc(OC)c(Br)c1 (configuration not stated)	.	13%	?	?	-31%	.
COc1ccccc1Cc1nc2ccccc2nc1SCC(=O)N1CCC(C)CC1	.	33%[57 µM]	4%	-5%[59 µM]	1%	.
Cc1ccc(-c2n[nH]c(=S)c3ccccc23)cc1S(=O)(=O)NCC1CCCO1 (configuration not stated)	.	-36%	-33%	22µM*	18µM*	6%
COc1ccccc1-c1cc(Nc2ccn[nH]2)ncn1	.	.	.	2%[0.501 µM]	.	7%
Cc1ccc(NCCC(=O)c2cccc([N+](=O)[O-])c2)c(C)c1	?	?	28µM*	?	32µM*	-13%
COc1ccc(C2=NOC(C(=O)Nc3ccc4c(c3)OCO4)C2)cc1OC (configuration not stated)	.	17%	.	50µM*	-26%	5%
O=C(NC(c1ccc(Cl)cc1)c1cc(Cl)c2cccnc2c1O)c1cccnc1 (configuration not stated)	9%	32%	3%	11%[59 µM]	-21%	6%
O=C(O)c1cccc(Nc2ncnc3ccccc23)c1	.	26%	?	-30%[12.7 µM]	79µM*	14%
COc1ccc(CNc2ccccc2SC)cc1OC	.	16%	?	10µM*	79µM*	56µM*
CCCCCCCCS(=O)C1CCS(=O)(=O)C1 (configuration not stated)	4%	46%	1%	40µM*	11%	12%
COc1ccc(C2(CNC(=O)c3cc(OC)c(OC)c(OC)c3)CCCC2)cc1OC	.	16%	.	.	-5%	.
O=C(O)/C=C/C(=O)Nc1ccc(O)cc1	?	?	-8%	.	?	-23%
CCN1CCN(c2ccc(S(=O)(=O)N3CCCCC3)cc2NC(=O)c2cccc(C)c2[N+](=O)[O-])CC1	-4%	-2%	-35%	50µM*	-34%	.
Cc1cc(C)cc(N=C2NC(=O)/C(=C/c3cccs3)S2)c1	-10%	2%	-28%	?	-31%	-2%
N#Cc1ccc(C(=O)Nc2nnc(-c3cccs3)o2)cc1	4%	15%	50µM*	.	56µM*	8%
CCOc1ccc(N2C(=O)CC(/C=C3/N(C)c4ccccc4C3(C)C)C2=O)cc1 (configuration not stated)	.	8%	?	14µM*	?	0%
COC(=O)c1c(C)sc(-c2c(-c3ccc4c(c3)OCCO4)[nH]c3[nH]c(=O)[nH]c(=O)c23)c1O	.	?	35µM*	14µM*	50µM*	.
